# Measured values from the supplement of paper PMC4022240.
# ± gives the standard deviation.
# T1: HaloTag-ATRX ADD domain (163-292)
# T1 chain: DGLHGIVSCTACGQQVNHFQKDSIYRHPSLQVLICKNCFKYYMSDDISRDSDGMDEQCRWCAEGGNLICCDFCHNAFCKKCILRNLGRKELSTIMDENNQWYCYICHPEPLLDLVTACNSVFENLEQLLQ
# Tests used:
# Test in all cases: peptide microarray binding signal (635 nm), min-max normalized on array (fraction of array maximum); higher = stronger binding
# [1] = target: T1, HaloTag-ATRX ADD domain (163-292)
# Summary of the method: (§1)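 Arrays carried histone 13-mer peptide–cellulose conjugates printed in triplicate on nitrocellulose alongside a Cy3 tracer. After overnight blocking at 4°C, they were incubated for 1 h at 4°C with biotin-labelled HaloTag reader fusions (10 nM to 1 μM) plus streptavidin-Alexa Fluor 647, or with rabbit histone antibodies (1:10,000 to 1:2,000) plus anti-rabbit Alexa 647. Scanning on an Axon GenePix 4000B used 635 nm for signal and 532 nm for misprints. The binding signal reported is each triplicate's mean spot intensity after per-library min-max scaling.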
# [2] = target: HaloTag-ING2 PHD (mouse Ing2 200-280)
# Summary of the method: as §1
# [3] = target: anti-H3K4me3 antibody ab8580
# Summary of the method: as §1
# [4] = target: anti-H3K9me3 antibody ab8898
# Summary of the method: as §1
# [5] = peptide region: Unmod H1 variant, binder concentration: 50 nM
# [6] = peptide region: Unmod H1 variant, binder concentration: 500 nM
# [7] = peptide region: Unmod H1 variant, binder concentration: 10 nM
# [8] = peptide region: Unmod H1 variant, binder concentration: 100 nM
# [9] = peptide region: Unmod H1 variant, binder concentration: 1:2,000 dilution
# [10] = peptide region: Unmod H1 variant, binder concentration: 1:10,000 dilution
# [11] = peptide region: Unmod H2A variant, binder concentration: 50 nM
# [12] = peptide region: Unmod H2A variant, binder concentration: 500 nM
# [13] = peptide region: Unmod H2A variant, binder concentration: 10 nM
# [14] = peptide region: Unmod H2A variant, binder concentration: 100 nM
# [15] = peptide region: Unmod H2A variant, binder concentration: 1:2,000 dilution
# [16] = peptide region: Unmod H2A variant, binder concentration: 1:10,000 dilution
binder,measurement,setting,value
PKKAKAAKPKKAP [Unmod H1 variant P K K A K A A K P K K A P],peptide microarray binding signal,[1]; [5],0.009 ± 0.00089
same,peptide microarray binding signal,[1]; [6],0.01 ± 0.00062
same,peptide microarray binding signal,[2]; [7],0.00424 ± 0.00016
same,peptide microarray binding signal,[2]; [8],0.00751 ± 0.00063
same,peptide microarray binding signal,[3]; [9],0.0006985 ± 6.5e-06
same,peptide microarray binding signal,[3]; [10],0.00171 ± 3.3e-05
same,peptide microarray binding signal,[4]; [9],0.000589 ± 9.4e-06
same,peptide microarray binding signal,[4]; [10],0.00773 ± 0.0051
QGGKARAKAKSRS [Unmod H2A variant Q G G K A R A K A K S R S],peptide microarray binding signal,[1]; [11],0.0073 ± 0.00042
same,peptide microarray binding signal,[1]; [12],0.0168 ± 0.0004
same,peptide microarray binding signal,[2]; [13],0.002507 ± 1.4e-05
same,peptide microarray binding signal,[2]; [14],0.00758 ± 0.0021
same,peptide microarray binding signal,[3]; [15],0.00164 ± 0.00013
same,peptide microarray binding signal,[3]; [16],0.001027 ± 1e-05
same,peptide microarray binding signal,[4]; [15],0.000302 ± 3.1e-06
same,peptide microarray binding signal,[4]; [16],0.000404 ± 4.4e-06
SGRGKQGGKARAK [Unmod H2A variant S G R G K Q G G K A R A K],peptide microarray binding signal,[1]; [11],0.0203 ± 0.0024
same,peptide microarray binding signal,[1]; [12],0.0194 ± 0.0069
same,peptide microarray binding signal,[2]; [13],0.0104 ± 0.00068
same,peptide microarray binding signal,[2]; [14],0.0167 ± 0.00073
same,peptide microarray binding signal,[3]; [15],0.000151 ± 1.7e-06
same,peptide microarray binding signal,[3]; [16],0.00337 ± 0.0001
same,peptide microarray binding signal,[4]; [15],0.00112 ± 1.7e-05
same,peptide microarray binding signal,[4]; [16],0.00133
KAKSSAKRAGKKK [Unmod H1 variant K A K S S A K R A G K K K],peptide microarray binding signal,[1]; [6],0.016 ± 0.0011
same,peptide microarray binding signal,[2]; [8],0.00369 ± 5.6e-05
same,peptide microarray binding signal,[3]; [9],0.00034 ± 6.1e-06
same,peptide microarray binding signal,[4]; [9],0.000227
AKAVKPKAAKPKT [Unmod H1 variant A K A V K P K A A K P K T],peptide microarray binding signal,[1]; [5],0.0116 ± 0.00013
same,peptide microarray binding signal,[1]; [6],0.00791 ± 0.00033
same,peptide microarray binding signal,[2]; [7],0.00304 ± 8.9e-05
same,peptide microarray binding signal,[2]; [8],0.00765 ± 0.00045
same,peptide microarray binding signal,[3]; [9],0.000774 ± 2.8e-05
same,peptide microarray binding signal,[3]; [10],0.00137 ± 1.3e-05
same,peptide microarray binding signal,[4]; [9],0.000453 ± 1.3e-05
same,peptide microarray binding signal,[4]; [10],0.000865 ± 9e-06
AAGAKKAKSPKKA [Unmod H1 variant A A G A K K A K S P K K A],peptide microarray binding signal,[1]; [5],0.0119 ± 0.00059
same,peptide microarray binding signal,[1]; [6],0.01348 ± 5.3e-05
same,peptide microarray binding signal,[2]; [7],0.003342 ± 1.8e-05
same,peptide microarray binding signal,[2]; [8],0.00999 ± 0.0011
same,peptide microarray binding signal,[3]; [9],0.00068 ± 1.9e-05
same,peptide microarray binding signal,[3]; [10],0.00143 ± 2.4e-05
same,peptide microarray binding signal,[4]; [9],0.0004379 ± 4.2e-06
same,peptide microarray binding signal,[4]; [10],0.00115
QGGKARAKSKSRS [Unmod H2A variant Q G G K A R A K S K S R S],peptide microarray binding signal,[1]; [11],0.0112 ± 0.00043
same,peptide microarray binding signal,[1]; [12],0.0328 ± 0.0016
same,peptide microarray binding signal,[2]; [13],0.00824 ± 9.4e-05
same,peptide microarray binding signal,[2]; [14],0.0201 ± 0.0027
same,peptide microarray binding signal,[3]; [15],0.00194 ± 0.00036
same,peptide microarray binding signal,[3]; [16],0.00143 ± 2.4e-05
same,peptide microarray binding signal,[4]; [15],0.000574 ± 1.1e-05
same,peptide microarray binding signal,[4]; [16],0.000807 ± 1.5e-05
KKAPKSPAKAKAV [Unmod H1 variant K K A P K S P A K A K A V],peptide microarray binding signal,[1]; [5],0.00658 ± 0.0021
same,peptide microarray binding signal,[1]; [6],0.00976 ± 0.00041
same,peptide microarray binding signal,[2]; [7],0.00412 ± 0.0002
same,peptide microarray binding signal,[2]; [8],0.00978 ± 0.00048
same,peptide microarray binding signal,[3]; [9],0.000793 ± 4.5e-05
same,peptide microarray binding signal,[3]; [10],0.00154 ± 3.9e-05
same,peptide microarray binding signal,[4]; [9],0.000347 ± 9.2e-06
same,peptide microarray binding signal,[4]; [10],0.00115 ± 2e-05
KAAKPKKAAAKKK [Unmod H1 variant K A A K P K K A A A K K K],peptide microarray binding signal,[1]; [5],0.00972 ± 0.0014
same,peptide microarray binding signal,[1]; [6],0.00767 ± 0.00046
same,peptide microarray binding signal,[2]; [7],0.0034 ± 6.6e-05
same,peptide microarray binding signal,[2]; [8],0.00673 ± 0.00083
same,peptide microarray binding signal,[3]; [9],0.0007173 ± 6.6e-06
same,peptide microarray binding signal,[3]; [10],0.00143
same,peptide microarray binding signal,[4]; [9],0.000619 ± 2.4e-05
same,peptide microarray binding signal,[4]; [10],0.00156 ± 6.6e-05
KPKTAKPKAAKPK [Unmod H1 variant K P K T A K P K A A K P K],peptide microarray binding signal,[1]; [5],0.0113 ± 0.0004
same,peptide microarray binding signal,[1]; [6],0.00857 ± 0.00027
same,peptide microarray binding signal,[2]; [7],0.00292 ± 8.4e-05
same,peptide microarray binding signal,[2]; [8],0.00914 ± 0.00042
same,peptide microarray binding signal,[3]; [9],0.000736
same,peptide microarray binding signal,[3]; [10],0.00143 ± 2.4e-05
same,peptide microarray binding signal,[4]; [9],0.000529 ± 1.8e-05
same,peptide microarray binding signal,[4]; [10],0.0011 ± 1.1e-05
KAAAASKKKPAGP [Unmod H1 variant K A A A A S K K K P A G P],peptide microarray binding signal,[1]; [6],0.0113 ± 0.0013
same,peptide microarray binding signal,[2]; [8],0.003402 ± 3e-05
same,peptide microarray binding signal,[3]; [9],0.000321 ± 3.3e-06
same,peptide microarray binding signal,[4]; [9],0.000181 ± 3.4e-06
